Bioassay records: PubChem BioAssay, National Center for Advancing Translational Sciences (NCATS)
Most compounds without a hit are left out; they make up all but 5.3% or so of the library.
TDP1 inh = blocks human tyrosyl-DNA phosphodiesterase 1; Q9NUW8; recombinant TDP1, AlphaScreen DNA substrate cleavage; Potency, µM (top dose mostly 130 µM), inactives show at the top dose activity change, negative = inhibition, actives largely listed as inhibitors; 350,000 compounds, 0.28% hits; note: potency is the fitted concentration of half-maximal effect; % is set by controls: 0 for no effect and ±100 for the full control effect; nearly all actives have a fitted effect of over 40% in size
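Steps: enzyme plus compound, 15 min RT; add biotin/phosphotyrosine-FITC oligonucleotide (15 nM final), react 5 min; add donor/acceptor beads (10 ug/ml final), 10 min; read AlphaScreen. Tdp1 at 1 nM final.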
BAZ2B block = inhibitors of human BAZ2B bromodomain; Potency, µM (doses to about 114 µM), without a hit: at the highest dose activity change, negative = inhibition, hits mostly inhibitors; 360,000 compounds, 4.4% hits; Q9UIF8; AID 504333; AlphaScreen BAZ2B-H3K14Ac peptide displacement; note: potency is the fitted concentration of half-maximal effect; % is set by controls: 0 for no effect and ±100 for the full control effect; nearly all actives have a fitted effect of over 60% in size
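Complex of BAZ2B and biotin-H3K14Ac (50 nM apiece) forms over 30 min at RT, then faces library compounds up to 110 uM for another 30 min; AlphaScreen beads added, 20 min dark incubation, luminescence read.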
HP1b binding inh = blocks HP1-beta chromodomain binding to methylated histone tails; P83916; AlphaScreen HP1-beta / biotin-H3K9me3 peptide binding; Potency, µM (highest dose often 114 µM), inactives show at the highest dose activity change, negative = inhibition, most hits filed as inhibitors; 390,000 compounds, 0.56% hits; AID 540317; note: potency is the fitted concentration of half-maximal effect; nearly all actives have a fitted effect of over 70% in size
Target sequence (P83916 whole entry, looked up): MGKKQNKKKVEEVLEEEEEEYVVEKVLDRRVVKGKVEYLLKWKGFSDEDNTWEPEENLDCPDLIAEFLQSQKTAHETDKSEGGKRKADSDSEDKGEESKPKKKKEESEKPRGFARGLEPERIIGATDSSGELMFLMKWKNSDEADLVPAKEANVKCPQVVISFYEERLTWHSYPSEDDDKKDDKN
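AlphaScreen: HP1-beta (50 nM) preformed 30 min with biotin-H3(1-18)K9me3 peptide (50 nM) in PBS pH 7.4, 0.01% Tween-20. Compound added for 30 min at RT, then streptavidin donor/nickel chelate acceptor beads (10 ug/mL) for 30 min.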
Six1-Eya2 inh = inhibitors of human Six1/Eya2 interaction; Q15475+O00167; AlphaScreen GST-Six1/His-Eya2 binding, biochemical; stronger effect = lower value; activity change, % (no concentration beside the values); 360,000 compounds, 0.56% hits; AID 651725; in the data active = activity change below about -65%; inconclusive = mostly about -30% to -63%; note: % is set by controls: 0 for no effect and ±100 for the full control effect
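Six1/Eya2 binding was read as AlphaScreen signal after compounds were pinned into GST-Six1 plus His-tagged Eya2 (5X stock 250/500 nM) in pH 8.0 Tris/NaCl/TCEP buffer, beads added, then incubated 1 h, 37 C, dark.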
JMJD2A Tudor inh = JMJD2A Tudor domain (human) inhibition | Potency, µM (titrated, usually from 114 µM), for the others: top-dose activity change, negative = inhibition, usual class: inhibitors | O75164 | 390,000 compounds, 4.4% hits | AID 504339 | AlphaScreen JMJD2A-Tudor / H3K4me3 peptide binding; note: potency is the fitted concentration of half-maximal effect; % is set by controls: 0 for no effect and ±100 for the full control effect; nearly all actives have a fitted effect of over 50% in size
CtBP-E1A blk = CtBP/E1A binding inhibition. AlphaScreen GST-E1A/His-CtBP binding, 1536-well; stronger effect = lower value. activity change, % (no concentration beside the values). 340,000 compounds, 0.49% hits. AID 651724; in the data active = activity change below about -65%; inconclusive = mostly about -30% to -63%; note: % is set by controls: 0 for no effect and ±100 for the full control effect
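In 5 uL wells, 23 nL compound meets equimolar GST-E1A and His-CtBP (5X stock 125 nM each) for 2 h, 37 °C. Beads (5X, 50 ug/mL) then 1 h, 37 °C, dark.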
Active calls of the source: *; ? = inconclusive; / = no result given; [ ] = dose if it differs, or a comment. Unless noted, calls come from the whole dose curve; as a rule, active = well fitted inhibition curve with a large enough effect; inconclusive = small, poorly fitted or top-dose-only effect; inactive = no such curve, though single readings can be large or run the other way.

SMILES	TDP1 inh	BAZ2B block	HP1b binding inh	Six1-Eya2 inh	JMJD2A Tudor inh	CtBP-E1A blk
COc1ccc(C(=O)/C=C/c2ccc(N3CCCCC3)c([N+](=O)[O-])c2)cc1	4%	4µM*	25µM*	-4	11µM*	-3
COc1ccc(NC(=O)CSc2ncccc2C(=O)O)cc1OC	?	56µM*	21%	/	-10%	/
COCC1=C2c3ccccc3[C@H](C[N+](=O)[O-])C(C(=O)OC)(C(=O)OC)CC2C2C(=O)N(c3ccccc3)C(=O)C2C1 (stereo partly drawn)	5%	/	/	/	/	/
Cc1cccc(-n2c(C)cc(/C=C3\NC(=O)NC3=O)c2C)c1	8%	?	-3%	-4	-27%	-7
CCc1nnc2c(Nc3ccc(N(CC)CC)cc3C)nc3ccccc3n12	6%	32µM*	?	/	16µM*	/
CCOC(=O)N1CCN(C(=O)c2ccc(CSc3ccc(Cl)cc3)cc2)CC1	-5%	-20%	-8%	-5	45µM*	-1
COc1cccc(-n2cn[nH]c2=S)c1	2%	4%	31%	-3	?	/
CCC(C)Sc1cc(-c2nc3cc(C)ccn3c2NC2CCCCC2)ccc1OC (stereo not drawn)	2%	/	-10%	-16	50µM*	-1
CC(C)=CCC/C(C)=C/CO/N=C1/C[C@@H](O)[C@@H](O)[C@@H]2[C@H]3C(=O)N(c4ccc(F)cc4F)C(=O)[C@@H]3CC[C@@H]12	6%[21 µM]	/	/	/	/	/
CCOc1ccc(C(=O)N/N=C/c2cccc3cccnc23)cc1	11%	20µM*	24%	-92*	79µM*	-98*
N#Cc1c(NC(=O)c2ccc([N+](=O)[O-])o2)sc2c1CCC2	5%	40µM*	?	-19	?	-4
CCC(=O)c1ccc(OCCn2cncn2)cc1	5%	0%	58%	2	-8%	8
COc1ccc(Cl)cc1NC(=O)CSc1nccn1-c1ccc(Cl)cc1	7%	-24%	-8%[57 µM]	/	-16%	/
CCc1nc(-c2ccc(C)c(S(=O)(=O)N3CCN(c4ccc(C(C)=O)cc4)CC3)c2)no1	-3%	-29%	3%	/	-8%	/
CC1=NN(C(N)=S)C(=O)C1N=Nc1cccc(Cl)c1C (stereo not drawn)	/	45µM*	?	0	50µM*	/
O=C(C1CC(=O)N(c2ccc(F)cc2)C1)N1CCN(c2ccc(F)cc2)CC1 (stereo not drawn)	3%	-13%	9%	0	-17%	-9
CN(C)c1ccc(/C=C/C(=O)c2ccccc2O)cc1	12%	/	13µM*	0	10µM*	11
Cc1conc1NC(c1cccs1)c1ccc2cccnc2c1O (stereo not drawn)	8%	25µM*	/	/	/	/
Cc1nc2cccnc2n1-c1cccc(C(=O)N2CCN(c3cccc(Cl)c3)CC2)c1	6%	-17%	47%	/	-6%	/
CCCOc1ccc(-c2cc(C(F)(F)F)c(C#N)c(SCC(=O)O)n2)cc1	0%	4%	59%	-3	-6%	0
CC1CC=CC2C1C(=O)N(Cc1ccccc1)C2c1ccc(-c2cc3ccccc3s2)cc1F (stereo not drawn)	3%	/	30%	/	-6%	/
CC1CN2C(c3ccc([N+](=O)[O-])cc3)=CSC2=N1 (stereo not drawn)	/	-6%	?	-6	79µM*	-16
Cc1cc(C)cc(-n2ccnc2SCC(=O)Nc2ccc(C)cc2C)c1	13%	32µM*	-11%[57 µM]	/	40µM*	/
Clc1cccc(-c2ccc(-c3nc4ccccn4c3NCc3ccccc3)cc2)c1	9%	/	-7%	-8	?	-8
CCOC(=O)c1[nH]c(C)c(C(=O)N2CCN(c3ccccc3)CC2)c1C	8%	?	-8%	-6	-30%	-5
SMILES	TDP1 inh	BAZ2B block	HP1b binding inh	Six1-Eya2 inh	JMJD2A Tudor inh	CtBP-E1A blk
Cc1ccc(NC(=O)CCc2nc3cccnc3n2-c2ccccc2)cc1	6%	?	-2%	/	-26%	/
CCN(CC)c1ccc(N=Cc2cc(Br)ccc2O)cc1	8%	-32%	0%	?	40µM*	-30
COc1ccc(NC(=O)CSc2sc3c(O)cc(=O)[nH]c3c2C#N)c(OC)c1	?	79µM*	?	-18	?	-1
Cc1ccc(NC(=O)CN2CCN(Cc3ccccc3)CC2)c(Br)c1	/	7%[0.457 µM]	?	-8	7.1µM*	4
Cc1ccccc1NN=Nc1nc2c([nH]1)c(=O)n(C)c(=O)n2C	8%	-30%	?	-11	?	-10
O=C(CNc1ccc(F)cc1)N/N=C/c1c(O)ccc2ccccc12	/	-11%	25%	-16	-16%	?
COc1ccc(-c2c(C)[nH]n3c(=O)c(Cc4ccccc4)c(C)nc23)cc1OC	8%	-12%	18%	-67*	-23%	?
Nc1cccc(S(=O)(=O)N2CCCN(S(=O)(=O)c3ccc4c(c3)OCCO4)CC2)c1	2%	/	/	/	?	/
Cc1ccccc1NC(=O)CSc1nc2c(c(=O)n(C)c(=O)n2C)n1Cc1ccccc1F	-3%	-18%	36%	/	5%	/
CCOC(=O)c1sc(NC(=O)CSc2nnc(Cc3ccccc3)o2)c(C#N)c1C	2%	?	?	-4	56µM*	5
CCn1c(-c2ccc3ncccc3c2)n[nH]c1=S	6%	3%	29%	1	5µM*	0
COc1ccc(C2c3c(nc(Cc4ccccc4)[nH]c3=O)Oc3ccc4ccccc4c32)cc1OC (stereo not drawn)	2%	/	/	/	?	/
Cc1ccc(C)c(Cn2c(=O)cc(C(F)(F)F)c3c(C)nn(C)c32)c1	2%	60%	104%	/	70%	/
CCCOc1ccc(N)cc1N	7%	28µM*	?	-13	56µM*	-15
COc1ccc(NC(=O)c2ccc3[nH]c(C)cc(=O)c3c2)cc1	6%	-8%	36%	/	-10%	/
CCc1cccc(C)c1NC(=S)NCc1ccc2[nH]c(C)cc2c1	11%	40µM*	5%	-22	?	-9
O=C(NNC(=O)C1CC1)c1ccccc1[N+](=O)[O-]	1%	-9%	33%	3	-1%	9
O=C(COC(=O)c1ccc(F)cc1Cl)NCc1ccco1	/	50µM*	?	-4	50µM*	4
O=C(CSc1oc(-c2ccco2)nc1S(=O)(=O)c1ccc(Cl)cc1)Nc1ccc(F)cc1	6%	-2%	40%	/	-6%	/
O=C(O)c1cccc2[nH]c(C(F)(F)F)nc12	-4%	56µM*	-8%	9	32µM*	-4
